Rows were chosen to be rich in hits. Some 4% of all compounds tested hit in one or more screens of this group.
Mtb bLac sens: beta-lactam sensitization of Mtb H37Rv. inhibition, % at 25 µM. M. tuberculosis H37Rv growth with meropenem, percent inhibition. actives 0.27% (n = 330,000). AID 434955; call rule not given here;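 also: growth measured after seven days incubation then overnight dye step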
GDH-TPI inh: GDH-TPI coupled enzyme inhibition counter-screen; GDH-TPI coupled enzyme counterscreen, NADH absorbance; inhibition, % at 4.8 µM; actives 1.2% (n = 360,000)
CCHF vOTU inh: CCHFV vOTU protease inhibition; Pep-AMC fluorescence; inhibition, % at 11.5 µM; actives 0.55% (n = 370,000); AID 651958
MazF activator: activators of E. coli MazEF toxin-antitoxin RNase; actives 0.32% (n = 350,000); activation, % at 20 µM; FAM/BHQ RNA-DNA oligo cleavage fluorescence, 5 h; in the data active = activation above about 50%
Target sequence (P0AE70 whole entry, looked up): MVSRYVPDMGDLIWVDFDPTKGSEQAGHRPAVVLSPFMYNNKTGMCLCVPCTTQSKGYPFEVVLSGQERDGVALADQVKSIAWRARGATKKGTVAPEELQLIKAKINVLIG
Mtb FBA inh: inhibitors of M. tuberculosis fructose-bisphosphate aldolase | purified M. tuberculosis FBA, fluorescence read-out | inhibition, % at 1 µM | actives 2.3% (n = 360,000); in the data active = inhibition above about 27%
Target sequence (P9WQA3 whole entry, looked up): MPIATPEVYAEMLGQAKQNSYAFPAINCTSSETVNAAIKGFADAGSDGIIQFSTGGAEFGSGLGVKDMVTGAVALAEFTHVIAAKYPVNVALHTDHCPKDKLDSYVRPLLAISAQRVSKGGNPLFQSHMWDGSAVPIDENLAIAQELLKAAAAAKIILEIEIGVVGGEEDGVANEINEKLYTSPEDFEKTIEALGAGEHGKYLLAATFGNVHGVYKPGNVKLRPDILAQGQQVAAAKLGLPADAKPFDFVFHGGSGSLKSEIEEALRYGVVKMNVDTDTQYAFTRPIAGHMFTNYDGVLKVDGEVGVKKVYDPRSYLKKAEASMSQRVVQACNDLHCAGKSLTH
Each line names hits and unclear results; the compound was inactive in the other large screens. Rule as the data show it, unless noted: active = inhibition above about 30%; inactive = the rest.

NS(=O)(=O)c1ccc(NC(=O)c2cc(-c3cccs3)nc3ccccc23)cc1	none
Cc1cc(=O)oc2n[nH]c(-c3ccccc3)c12	none
C#CCN1CC(N(C)CCOC(=O)c2ccc(OC)c(OC)c2)CS1(=O)=O (centres undefined)	none (no result: Mtb bLac sens, GDH-TPI inh, MazF activator, Mtb FBA inh)
CC(C)C[C@@H]1COc2cc(Br)ccc2S(=O)(=O)N1Cc1cn(CCC2OCCCO2)nn1	none (no result: Mtb bLac sens, GDH-TPI inh, MazF activator, Mtb FBA inh)
CCn1c(SCc2ccc(C(C)(C)C)cc2)nnc1-c1ccc(C(C)(C)C)cc1	none (no result: Mtb bLac sens, GDH-TPI inh, MazF activator, Mtb FBA inh)
CCOC(=O)c1ccc(-c2ccc3ncnc(NCc4csc(C)n4)c3c2)o1	GDH-TPI inh 37, Mtb FBA inh active (no result: Mtb bLac sens, MazF activator)
Nc1nc(SCC(=O)Nc2ccc(S(N)(=O)=O)cc2)n[nH]1	none
Cc1ccc(NC(=S)NNC(=O)CSc2nnc(SCc3cccc4ccccc34)s2)cc1	none (no result: Mtb bLac sens, GDH-TPI inh, MazF activator, Mtb FBA inh)
N#C/C(=C\c1c(N2CCCCCC2)nc2ccccn2c1=O)C(=O)NC1CCS(=O)(=O)C1 (centres undefined)	none
COc1ccc(-c2noc(C3CCCN(C(=O)Nc4cc(C)cc(C)c4)C3)n2)cc1 (centres undefined)	none (no result: Mtb bLac sens, GDH-TPI inh, MazF activator, Mtb FBA inh)
Cc1ccc2[nH]c3c(=O)n(N)c(=O)[nH]c3c2c1	Mtb FBA inh 119.2
COc1cc2c(cc1NC(=O)CSc1nnc(-c3ccccc3C)n1Cc1ccco1)oc1ccccc12	none (no result: Mtb bLac sens, GDH-TPI inh, MazF activator, Mtb FBA inh)
COc1cc2ccc(C(C)=NNC(N)=S)cc2cc1OC	GDH-TPI inh 42 (no result: Mtb bLac sens)
Cn1cc(/C=N\NC(=O)c2cccs2)c2ccccc21	GDH-TPI inh 32
C#CCSc1nnc(-c2sc(-c3ccccc3)nc2C)n1C	Mtb FBA inh 36
COc1cc(/C=N/NC(=O)c2cc[n+]([O-])cc2)cc(OC)c1OC	GDH-TPI inh 39
COc1cc(/C=N/NC(=O)c2ccncc2)cc(OC)c1OC	none
COC[C@@H]1CCCN1c1ccc2c(c1)O[C@@H]1CCN(C1)S2(=O)=O	none (no result: Mtb bLac sens, GDH-TPI inh, MazF activator, Mtb FBA inh)
O=C(N/N=C/c1ccccc1Cl)c1cccc(F)c1	none
O=C(CSc1nnc(-c2cccs2)o1)c1cccc([N+](=O)[O-])c1	none (no result: Mtb bLac sens, GDH-TPI inh, MazF activator, Mtb FBA inh)
COC(=O)C(C(=O)OC)=C(/C=C/N(C)C)N(C)C	GDH-TPI inh 37.6
CN(C)c1ccc(C2N(c3ccc(Cl)cc3)C(=O)C3CCCN32)cc1 (centres undefined)	none
CCN(C(=S)NCCOC)c1cccc2ccccc12	none
CCOC(=O)c1oc2nc(CC(C)C)c3c(c2c1N)CCCC3	Mtb FBA inh 137.1
CC(C)OC(=O)/C(C#N)=C/c1ccc(-c2ccc(SC(F)F)cc2)o1	MazF activator 140
CCOC(=O)CSc1nc2nc(Cl)c(Cl)nc2[nH]1	GDH-TPI inh 32.7, Mtb FBA inh active (no result: Mtb bLac sens)
Cc1ccccc1OCC(=O)N/N=C/c1sc(=O)n(Cc2cccc(C(=O)O)c2)c1Cl	none
O=C(NNc1cccc(Cl)n1)Nc1cccc(C(F)(F)F)c1	none
COc1ccc(N=Cc2c(O)n(-c3cccc(C)n3)c(=O)c3ccccc23)c(OC)c1	MazF activator 278
CCOC(=O)c1cccc(-c2cc(C(C)=O)c3n(c2=O)CCC3)c1	none (no result: Mtb bLac sens, GDH-TPI inh, MazF activator, Mtb FBA inh)
COC(=O)C1CN(CCc2ccccc2)CCS(=O)(=O)N1Cc1ccc(C)cc1 (centres undefined)	none (no result: Mtb bLac sens, GDH-TPI inh, MazF activator, Mtb FBA inh)
O=C(CN1CCOCC1)N/N=C/c1ccc(-c2ccc(C(=O)O)cc2)o1	GDH-TPI inh 35
COc1ccc(N2CCN(CCCNC(=O)CCc3ccc(F)cc3)CC2)cc1	none (no result: Mtb bLac sens, GDH-TPI inh, MazF activator, Mtb FBA inh)
O=C(/C=C/N1CCOCC1)c1ccc(-c2ccccc2)cc1	GDH-TPI inh 38 (no result: CCHF vOTU inh)
CCOC(=O)N1CCN(C(=O)C[C@H]2C[C@@]3(C(=O)OC)C(=C[C@H](C(C)(C)C)O[C@@H]3C)N(Cc3ccco3)C2=O)CC1	none (no result: Mtb bLac sens, GDH-TPI inh, MazF activator, Mtb FBA inh)
CC(C)C[C@@H]1COc2cc(Br)ccc2S(=O)(=O)N1Cc1cn(Cc2ccco2)nn1	none (no result: Mtb bLac sens, GDH-TPI inh, MazF activator, Mtb FBA inh)
O=c1oc2cc(Oc3c([N+](=O)[O-])cc(C(F)(F)F)cc3[N+](=O)[O-])ccc2c2c1CCCC2	Mtb FBA inh active
COCCCNC(=O)c1c(N)n(Cc2ccco2)c2nc3ccccc3nc12	Mtb FBA inh 118
Nc1nc2cc3c(cc2cc1C(=O)NCc1cccnc1)OCO3	none (no result: Mtb bLac sens, GDH-TPI inh, MazF activator, Mtb FBA inh)
COc1cc(/C=N/NC(=O)c2nonc2C)ccc1O	none
C=CCN1[C@@H](CC(C)C)COc2cccc(F)c2S1(=O)=O	none (no result: Mtb bLac sens, GDH-TPI inh, MazF activator, Mtb FBA inh)
COc1ccc([C@H]2OC(=O)C[C@H]2C(=O)N2CCN(c3ccccc3C(F)(F)F)CC2)cc1OC	none (no result: Mtb bLac sens, GDH-TPI inh, MazF activator, Mtb FBA inh)
COc1cccc(CNC(=O)[C@H]2CCCN2C(=O)[C@H]2CCCN2C(=O)c2ccccc2C(F)(F)F)c1	none (no result: Mtb bLac sens, GDH-TPI inh, MazF activator, Mtb FBA inh)
CC(C)CNc1oc(-c2ccc(F)cc2)nc1C#N	Mtb bLac sens inconclusive, Mtb FBA inh 127.9
O=C1CS/C(=N/N=C/c2c[nH]c3ccccc23)N1	GDH-TPI inh 34.7
O=c1c2ccccc2n(CC(O)CN2CCCCC2)c2ccccc12 (centres undefined)	Mtb FBA inh 109
CCCC(=O)N1CCC[C@]2(CC[C@H](CCC#N)O2)C1	none (no result: Mtb bLac sens, GDH-TPI inh, MazF activator, Mtb FBA inh)
CC(=O)c1ccc(N2CCN(c3ccc(S(=O)(=O)NCCCN(C)C)cc3[N+](=O)[O-])CC2)cc1	GDH-TPI inh 57
CCc1ccc(/C=N/NC(=O)c2cc(C)on2)s1	GDH-TPI inh 32
CCN(CC)c1ccc(/C=C2\C(=O)c3ccc(C(=O)O)cc3C2=O)cc1	MazF activator 52
Cc1ccc(C(=O)N/C(=C\c2cn(C)c3ccccc23)C(=O)NCCCn2ccnc2)cc1	none
COc1ccc(OC)c(C(=O)CSc2nnc(SCc3cccc4ccccc34)s2)c1	none (no result: Mtb bLac sens, GDH-TPI inh, MazF activator, Mtb FBA inh)
CC1C2=C(CC(C)(C)CC2=O)NC2=C1C(=O)CC(C)(C)C2	Mtb FBA inh active
Cn1c(=O)c2cc(NC(=O)NCc3ccc(F)cc3)ccc2n1C	Mtb FBA inh 162 (no result: Mtb bLac sens, MazF activator)
O=S(=O)(c1ccccc1)c1nc(-c2ccccc2)oc1N1CCCCC1	none
Cc1ccc(C)c(/C(O)=C2\C(=O)C(=O)N(Cc3cccnc3)C2c2cccnc2)c1 (centres undefined)	GDH-TPI inh 37
CCN1C(=O)/C(=C2\C=Cc3ccccc3N2CC)OC1=S	MazF activator 234.6
Nc1nn2cc(-c3ccc(Br)cc3)nc2c2ccccc12	Mtb FBA inh 146
CCc1cc(=O)oc2c3c(cc(OCC(=O)NCc4ccncc4)c12)OC(C)(C)CC3	Mtb FBA inh active
Cc1cc(OCc2nn[nH]n2)c2c(C)c(CC(=O)O)c(=O)oc2c1	Mtb FBA inh active
Cn1cc(/C=C(\NC(=O)c2ccccc2)C(=O)NCCCn2ccnc2)c2ccccc21	GDH-TPI inh 44 (no result: Mtb bLac sens)
CCOc1cccc2sc(=NC(=O)c3ccco3)n(CC(=O)OC)c12	GDH-TPI inh 81
COC(=O)c1ccccc1-c1ccc(/C=N/Nc2nc(N3CCCC3)nc(N3CCCC3)n2)o1	GDH-TPI inh 61
Cc1ccc(C(=O)N/N=C\C=C\c2ccc(Br)cc2)cn1	GDH-TPI inh 35.3
